Records with an inconclusive call do not appear. The source made the active and inactive calls. Unless noted, the call rests on the fitted dose curve; in most records, active means well fitted curve in the direction sought with a large enough effect; inconclusive means small, poorly fitted or top-dose-only effect, or another doubt; inactive means no such curve, though single readings can be large; an effect the other way counts as inactive or inconclusive.
Tests used:
[1] = AP1 Signaling Pathway (AID 357; active means well fitted curve in either direction with a large enough effect, not every such curve was filed as active;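 further: ME-180 reporter cells stimulated with EGF at its EC50 level; on the % scale 0 is the no-effect control and ±100 the full control effect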)
Outline: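 Modulation of EGF-driven AP-1 transcription was assessed with a beta-lactamase reporter in ME-180 cells. Compound and EC50 EGF were co-incubated 5 hours at 37 °C before 2.5-hour CCF4 loading at room temperature and dual-emission reading.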

[2] = NFAT Signaling Pathway (AID 444; active means well fitted curve in either direction with a large enough effect, not every such curve was filed as active;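 further: carbachol stimulus at about its EC50 of 1 µM final; on the % scale 0 is the no-effect control and ±100 the full control effect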); details: Jurkat NFAT-bla M1, carbachol, beta-lactamase ratio, 5 h
Outline: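 Read-out: CCF4 FRET ratio (460 nm/530 nm) after 1 h RT dye loading, used for %activity and AC50 from titration series. Cells: Jurkat NFAT-β-lactamase/M1 line, treated with compound plus 1 uM carbachol for 5 h, 37 °C.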

[3] = target: Glucocorticoid receptor (Homo sapiens) (UniProt P04150); assay: GR-GFP Redistribution (AID 450;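 active means compounds whose dose series gives a full or clear partial fitted curve of increased nuclear translocation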; further: potency means the concentration at half of the fitted maximal effect); details: U2OS GR-GFP nuclear translocation, laser cytometry, 2 h
[4] = system: Zika virus NS2B-NS3 protease; assay: Primary screen GU AMC qHTS for Zika virus inhibitors (AID 1347154);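 further: 0% = no-inhibitor control and -100% = no-enzyme control; nearly all actives have a fitted effect of over 70% in size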
Outline: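 Fluorogenic AMC-substrate cleavage by noncovalent NS2B-NS3 protease complex (25 nM, pH 8.0 Tris buffer with Tween 20) followed for 15 minutes at room temperature (~20% conversion). Percent inhibition from ex340/em450 signal change, fitted by 4-parameter Hill equation.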

[5] = Primary qHTS for small molecule stabilizers of the endoplasmic reticulum resident proteome: Secreted ER Calcium Modulated Protein (SERCaMP) assay (AID 1508630); further: on the % scale 0 is the no-effect control and ±100 the full control effect
Outline: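 GLuc-SERCaMP-expressing SH-SY5Y cells, pretreated 16 h with compound, are challenged with thapsigargin to empty ER calcium stores; after 4 h, coelenterazine is added directly to the medium and luminescence is imaged.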

[6] = target: Cytochrome P450 1A2 (Homo sapiens) (UniProt P05177); assay: p450-cyp1a2 (AID 410; calls by dose curve;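 further: -100% = full effect of reference inhibitor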)
Outline: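 Inhibition was calculated relative to 57 uM furafylline (full inhibition). The reaction used human CYP1A2 at 20nM with Luciferin-ME at its Km, 100uM, driven by an NADPH-regenerating system for 60 min at room temperature.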

[7] = target: Glucocorticoid receptor (Homo sapiens) (UniProt P04150); assay: GR-EFC Redistribution (AID 451; calls by dose curve; further: potency means the concentration at half of the fitted maximal effect); details: CHO-K1 GR-EFC translocation, beta-gal luminescence, 2 h
Outline: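 Translocation of GR-ED fusion to nuclear EA restores b-gal, read by luminescence after 1 h room-temperature detection. Engineered CHO-K1 biosensor cells, 1,000/well, exposed 2 h at 37 C to titrations up to 46 uM final.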

[8] = target: Mitogen-activated protein kinase 10 (Mus musculus) (UniProt Q61831); assay: JNK3 AlphaScreen Assay (AID 530; active means well fitted curve in either direction with a large enough effect, not every such curve was filed as active;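 further: kinase came from lysate of stimulated human HepG2 cells; signal reports phosphorylation of biotinylated GST-cJun 1-79 at Ser73 with 10 µM ATP; on the % scale 0 is the no-effect control and ±100 the full control effect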)
Outline: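 Room-temperature AlphaScreen kinase assay; pre-activated HepG2 lysate as JNK3 source, biotin-GST-cJun(1-79) substrate, 10 uM ATP, compound 15 min preincubation.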

[9] = target: 3',5'-cyclic-AMP phosphodiesterase 4B (Homo sapiens) (UniProt Q07343); assay: qHTS Assay for Inhibitors of PDE-IV (AID 607; active means well fitted activation curve with a large enough effect in the main read-out, with a control signal flat, not every such curve was filed as active; further: % of control where 0% means no effect)
Outline: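 The readout is membrane depolarisation from a cAMP-sensing CNG channel, detected with a potential dye at ex 535/em 590. Cells were HEK293-derived (endogenous PDE-IV) at 1000 cells/well, titrated up to 22.9 uM final.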

[10] = target: Guanine nucleotide-binding protein G(i) subunit alpha-1 (Homo sapiens) (UniProt P63096); assay: qHTS Assay for Inhibitors of RGS12 GoLoco Motif Activity (Green Fluorophore) (AID 879);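 further: 0% = labeled peptide with Gαi1 and full inhibition = labeled peptide alone without protein; negative values mean loss of peptide binding seen as reduced polarization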
Outline: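 Fluorescence polarization assay: 50 nM Gαi1 with 10 nM FITC-labeled RGS12 GoLoco peptide in 10 mM Tris pH 7.5, 150 mM NaCl, 0.1 mM GDP, 0.05% NP40, 10 min at room temperature with compound.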

[11] = target: Cytochrome P450 2C9 (Homo sapiens) (UniProt P11712); assay: qHTS Assay for Inhibitors and Substrates of Cytochrome P450 2C9 (AID 883); further: on the % scale 0 is the no-effect control and ±100 the full control effect; nearly all actives have a fitted effect of over 60% in size
Outline: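 Inhibition of CYP2C9 is scored as loss of luminescence, with 57uM sulphaphenazole defining 100% inhibition. Substrate Luciferin-H is used at 100uM, equal to its KM; enzyme at 10nM in 25mM KPO4, 60 min at 37C with NADPH regeneration.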

[12] = target: Cytochrome P450 3A4 (Homo sapiens) (UniProt P08684); assay: qHTS Assay for Inhibitors and Substrates of Cytochrome P450 3A4 (AID 884); further: on the % scale 0 is the no-effect control and ±100 the full control effect; nearly all actives have a fitted effect of over 50% in size
Outline: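 20 nM human CYP3A4 with 25 uM Luciferin-PPXE (at KM) in 200 mM KPO4, preincubated 10 min with compound; NADPH regeneration started a 60 min RT reaction. Luciferin detected by luminescence, normalized to 57 uM ketoconazole as full inhibition.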

[13] = target: Cytochrome P450 2D6 (Homo sapiens) (UniProt P10635); assay: qHTS Assay for Inhibitors and Substrates of Cytochrome P450 2D6 (AID 891);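 further: luciferin methyl ether substrate demethylated by CYP2D6 with NADPH regeneration; on the % scale 0 is the no-effect control and ±100 the full control effect; nearly all actives have a fitted effect of over 60% in size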
Outline: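 Human CYP2D6 (5 nM) with 30 uM Luciferin-ME EGE (at Km) in 100 mM KPO4, compound preincubated 10 min, then NADPH regeneration system for 60 min at room temperature. Luciferin read by luminescence; normalized to 1.43 uM quinidine.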

[14] = target: Cytochrome P450 2C19 (Homo sapiens) (UniProt P33261); assay: qHTS Assay for Inhibitors and Substrates of Cytochrome P450 2C19 (AID 899); further: on the % scale 0 is the no-effect control and ±100 the full control effect; nearly all actives have a fitted effect of over 60% in size
Outline: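 5nM enzyme + 10uM Luciferin-H EGE (=KM), 50mM KPO4; cpd pin-transferred, 10 min 37C; NADPH regen, 60 min 37C; stopped w/ luciferin detection reagent, 20 min; luminescence. Normalized to 57uM ketoconazole (AC100).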

[15] = qHTS Assay for Identification of Small Molecule Agonists for Thrombopoietin (TPO) Signaling Pathway (AID 917); further: on the % scale 0 is the no-effect control and ±100 the full control effect
Outline: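 We measured Glycoprotein IIb promoter–luciferase output in IL-3-starved Ba/F3 murine cells expressing the human TPO receptor after 24 hrs at 37 C with compounds and 26 pM TPO.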

[16] = target: Muscarinic acetylcholine receptor M1 (Rattus norvegicus) (UniProt P08482); assay: qHTS Assay for Antagonists of Acetylcholine Muscarinic M1 Receptor: Kinetic Measurement of Intracellular Calcium Response (AID 943);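 further: Fluo-4 calcium signal as peak divided by basal fluorescence over 4 min; nearly all actives have a fitted effect of over 75% in size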
Outline: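 Intracellular calcium flux, recorded with Fluo-4 in a kinetic plate reader, served as signal; the response to carbachol at EC80 (100 nM final) was taken as maximal over minimal fluorescence after a 10 min compound pre-incubation in rat M1-CHO cells.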

[17] = target: Muscarinic acetylcholine receptor M1 (Rattus norvegicus) (UniProt P08482); assay: qHTS Assay for Antagonists of Acetylcholine Muscarinic M1 Receptor: Measurement of IP-One Response (AID 944); further: nearly all actives have a fitted effect of over 75% in size
Outline: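 Steps: plate transfected CHO-M1 cells overnight; add test compound, 10 min; add carbachol (200 nM, EC80) in stimulation buffer with LiCl; incubate 30 min; add labelled IP1 tracer and anti-IP1 antibody in lysis buffer; read HTRF after 10 min.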

[18] = target: Pyruvate kinase (Leishmania mexicana) (UniProt Q27686); assay: qHTS Validation Assay for Inhibitors of Leishmania Mexicana Pyruvate Kinase (AID 945);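 further: 0% = DMSO only neutral control wells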
Outline: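 LmPYK E451W 0.2 nM; 0.5 mM PEP, 0.1 mM ADP, 7 mM MgCl2, 50 mM KCl, imidazole pH 7.2, 0.01% Tween 20, 0.05% BSA; 1 h RT; PKLight luminescence; DMSO-normalized.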

[19] = target: Alpha-galactosidase (Coffea arabica) (UniProt Q42656); assay: Counterscreen for Glucocerebrosidase Inhibitors: qHTS Assay for Coffee Bean alpha-Galactosidase at pH 4.5 (AID 957);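 further: plate controls were enzyme alone for no effect and no enzyme for full effect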
Outline: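 AC50 values derive from Hill-equation modeling of concentration-response data, normalized to no-enzyme and full-activity controls. The pH 4.5 citrate assay used 2 nM coffee bean enzyme and 80 uM fluorogenic substrate for 20 min.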

[20] = target: Alpha-galactosidase A (Homo sapiens) (UniProt P06280); assay: Counterscreen for Glucocerebrosidase Inhibitors: qHTS Assay for Human alpha-Galactosidase at pH 4.5 (AID 992); further: 0% is about no effect
Outline: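 Concentration-response curves (0.7 nM to 77 uM final) were modeled with the Hill equation to give AC50. Reactions: 2 nM enzyme, 80 uM fluorogenic alpha-galactoside, pH 4.5 citric acid buffer, 20 min, room temperature.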

[21] = target: Alpha-galactosidase (Coffea arabica) (UniProt Q42656); assay: Counterscreen for Glucocerebrosidase Inhibitors: qHTS Assay for Coffee Bean alpha-Galactosidase at pH 5.9 (AID 998);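 further: plate controls were uninhibited enzyme for no effect and no-enzyme basal signal for full effect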
Outline: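 Compounds were titrated from 0.7 nM to 77 uM against green coffee bean alpha-galactosidase (2 nM) using 80 uM fluorogenic 4-methylumbelliferyl substrate. After 20 min at room temperature, reactions were stopped at pH 10 and read by fluorescence.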

[22] = target: Ubiquitin carboxyl-terminal hydrolase 1 (Homo sapiens) (UniProt O94782); assay: Inhibitors of USP1/UAF1: Pilot qHTS (AID 504865);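 further: rhodamine fluorescence freed from ubiquitin-rhodamine substrate followed over time; top concentration of the series differs between compounds; on the % scale 0 is the no-effect control and ±100 the full control effect; nearly all actives have a fitted effect of over 35% in size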
Outline: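 Kinetic fluorescence assay: 1nM USP1/UAF1, 15 min compound preincubation, then 150nM Ub-Rho; 480/540 nm.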

[23] = target: DNA dC->dU-editing enzyme APOBEC-3G (Homo sapiens) (UniProt Q9HC16); assay: qHTS for inhibitors of Vif-A3G interactions: Validation (AID 588379); further: 0% is about no effect
Outline: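 HeLa cells stably expressing Vif and A3G-eYFP, 700 cells/well, incubated overnight at 37 deg C, then exposed to compound overnight at 37 deg C. Inhibition of Vif-mediated degradation read as increased yellow fluorescence (Ex 488/Em 500-530) by laser-scanning cytometry.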

Chain of Glucocorticoid receptor (Homo sapiens) (P04150 whole entry, looked up, the tested form may be a part): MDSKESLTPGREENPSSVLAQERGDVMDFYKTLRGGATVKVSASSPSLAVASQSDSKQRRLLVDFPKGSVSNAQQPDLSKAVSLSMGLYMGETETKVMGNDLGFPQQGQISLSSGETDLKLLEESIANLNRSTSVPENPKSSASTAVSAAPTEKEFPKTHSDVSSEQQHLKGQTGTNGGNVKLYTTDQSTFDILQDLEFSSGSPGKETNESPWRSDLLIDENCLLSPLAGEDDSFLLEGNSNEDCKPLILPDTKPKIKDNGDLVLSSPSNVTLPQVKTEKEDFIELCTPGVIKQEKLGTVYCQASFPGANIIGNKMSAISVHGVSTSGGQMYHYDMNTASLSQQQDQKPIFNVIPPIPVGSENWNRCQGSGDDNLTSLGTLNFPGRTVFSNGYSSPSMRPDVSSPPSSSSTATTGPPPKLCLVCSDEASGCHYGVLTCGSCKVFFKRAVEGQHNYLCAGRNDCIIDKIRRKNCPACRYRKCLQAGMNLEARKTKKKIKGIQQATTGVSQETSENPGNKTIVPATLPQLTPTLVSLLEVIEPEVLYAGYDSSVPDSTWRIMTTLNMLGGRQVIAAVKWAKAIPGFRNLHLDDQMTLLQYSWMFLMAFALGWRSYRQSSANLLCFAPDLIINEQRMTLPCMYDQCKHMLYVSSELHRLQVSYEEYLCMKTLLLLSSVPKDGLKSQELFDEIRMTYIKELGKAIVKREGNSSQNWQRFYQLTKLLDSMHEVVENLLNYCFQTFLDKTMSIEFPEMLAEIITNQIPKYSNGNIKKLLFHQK
Chain of Alpha-galactosidase (Coffea arabica) (Q42656 whole entry, looked up): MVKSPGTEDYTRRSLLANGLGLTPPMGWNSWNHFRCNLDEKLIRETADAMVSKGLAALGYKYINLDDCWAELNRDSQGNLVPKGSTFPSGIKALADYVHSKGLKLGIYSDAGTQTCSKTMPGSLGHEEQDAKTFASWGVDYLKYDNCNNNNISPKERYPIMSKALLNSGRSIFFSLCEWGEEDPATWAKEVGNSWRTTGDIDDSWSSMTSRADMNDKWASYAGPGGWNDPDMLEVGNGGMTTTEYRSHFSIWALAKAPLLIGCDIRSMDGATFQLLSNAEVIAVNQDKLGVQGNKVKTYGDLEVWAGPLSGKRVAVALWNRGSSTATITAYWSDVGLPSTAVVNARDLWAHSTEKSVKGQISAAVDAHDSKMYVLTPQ
Chain of Muscarinic acetylcholine receptor M1 (Rattus norvegicus) (P08482 whole entry, looked up): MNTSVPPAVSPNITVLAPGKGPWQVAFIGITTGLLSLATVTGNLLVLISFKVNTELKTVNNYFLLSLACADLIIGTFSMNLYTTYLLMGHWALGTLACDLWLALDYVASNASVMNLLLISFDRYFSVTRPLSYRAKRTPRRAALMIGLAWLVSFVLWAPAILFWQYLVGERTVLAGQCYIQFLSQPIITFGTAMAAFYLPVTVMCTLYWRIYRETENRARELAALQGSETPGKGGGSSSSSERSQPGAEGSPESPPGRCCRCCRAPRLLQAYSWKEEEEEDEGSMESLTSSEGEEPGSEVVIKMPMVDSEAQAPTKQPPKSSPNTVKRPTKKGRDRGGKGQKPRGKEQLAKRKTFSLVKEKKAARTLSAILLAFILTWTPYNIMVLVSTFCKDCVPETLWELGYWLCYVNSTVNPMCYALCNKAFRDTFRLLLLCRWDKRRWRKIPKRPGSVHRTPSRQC
Chain of 3',5'-cyclic-AMP phosphodiesterase 4B (Homo sapiens) (Q07343 whole entry, looked up): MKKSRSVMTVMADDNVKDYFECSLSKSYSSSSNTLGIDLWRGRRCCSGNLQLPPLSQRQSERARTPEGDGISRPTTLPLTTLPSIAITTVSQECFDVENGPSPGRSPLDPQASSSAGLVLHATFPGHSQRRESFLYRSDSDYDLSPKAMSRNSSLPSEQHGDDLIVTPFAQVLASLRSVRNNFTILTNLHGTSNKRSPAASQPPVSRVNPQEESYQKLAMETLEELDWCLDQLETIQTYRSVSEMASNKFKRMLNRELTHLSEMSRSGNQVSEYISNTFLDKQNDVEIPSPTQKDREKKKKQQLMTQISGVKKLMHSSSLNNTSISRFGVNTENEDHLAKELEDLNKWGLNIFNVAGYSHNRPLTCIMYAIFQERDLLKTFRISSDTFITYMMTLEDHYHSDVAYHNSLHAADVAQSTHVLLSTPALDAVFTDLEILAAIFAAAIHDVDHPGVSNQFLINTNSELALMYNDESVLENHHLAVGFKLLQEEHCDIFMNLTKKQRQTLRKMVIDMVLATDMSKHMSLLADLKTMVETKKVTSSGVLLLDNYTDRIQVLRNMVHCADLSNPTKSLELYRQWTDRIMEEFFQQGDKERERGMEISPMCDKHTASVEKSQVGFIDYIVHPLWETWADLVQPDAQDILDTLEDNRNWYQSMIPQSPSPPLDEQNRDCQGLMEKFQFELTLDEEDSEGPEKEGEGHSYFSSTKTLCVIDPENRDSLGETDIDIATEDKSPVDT
Chain of Cytochrome P450 3A4 (Homo sapiens) (P08684 whole entry, looked up): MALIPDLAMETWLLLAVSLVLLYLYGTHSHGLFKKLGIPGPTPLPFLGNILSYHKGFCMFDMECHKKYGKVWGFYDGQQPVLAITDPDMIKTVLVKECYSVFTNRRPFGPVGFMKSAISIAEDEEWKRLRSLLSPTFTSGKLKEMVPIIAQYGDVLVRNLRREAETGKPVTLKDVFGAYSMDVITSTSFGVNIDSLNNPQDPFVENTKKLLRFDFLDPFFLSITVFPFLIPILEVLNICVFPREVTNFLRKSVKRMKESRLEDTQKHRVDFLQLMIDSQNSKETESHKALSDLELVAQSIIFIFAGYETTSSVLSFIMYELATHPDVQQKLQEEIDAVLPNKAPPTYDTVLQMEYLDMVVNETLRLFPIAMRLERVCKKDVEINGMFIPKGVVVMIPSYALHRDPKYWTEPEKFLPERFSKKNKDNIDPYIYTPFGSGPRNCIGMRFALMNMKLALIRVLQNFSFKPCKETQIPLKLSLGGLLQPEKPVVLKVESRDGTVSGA
Chain of DNA dC->dU-editing enzyme APOBEC-3G (Homo sapiens) (Q9HC16 whole entry, looked up): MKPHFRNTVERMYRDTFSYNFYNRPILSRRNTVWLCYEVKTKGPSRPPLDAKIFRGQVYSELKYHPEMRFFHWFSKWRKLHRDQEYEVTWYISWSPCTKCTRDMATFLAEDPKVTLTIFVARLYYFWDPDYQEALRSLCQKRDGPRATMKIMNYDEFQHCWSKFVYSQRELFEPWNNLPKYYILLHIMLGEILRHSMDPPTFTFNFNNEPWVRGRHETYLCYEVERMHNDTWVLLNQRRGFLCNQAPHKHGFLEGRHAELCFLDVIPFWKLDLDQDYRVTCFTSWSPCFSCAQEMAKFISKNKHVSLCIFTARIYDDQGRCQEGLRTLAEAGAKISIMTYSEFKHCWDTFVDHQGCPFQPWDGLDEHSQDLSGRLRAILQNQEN
Chain of Cytochrome P450 1A2 (Homo sapiens) (P05177 whole entry, looked up): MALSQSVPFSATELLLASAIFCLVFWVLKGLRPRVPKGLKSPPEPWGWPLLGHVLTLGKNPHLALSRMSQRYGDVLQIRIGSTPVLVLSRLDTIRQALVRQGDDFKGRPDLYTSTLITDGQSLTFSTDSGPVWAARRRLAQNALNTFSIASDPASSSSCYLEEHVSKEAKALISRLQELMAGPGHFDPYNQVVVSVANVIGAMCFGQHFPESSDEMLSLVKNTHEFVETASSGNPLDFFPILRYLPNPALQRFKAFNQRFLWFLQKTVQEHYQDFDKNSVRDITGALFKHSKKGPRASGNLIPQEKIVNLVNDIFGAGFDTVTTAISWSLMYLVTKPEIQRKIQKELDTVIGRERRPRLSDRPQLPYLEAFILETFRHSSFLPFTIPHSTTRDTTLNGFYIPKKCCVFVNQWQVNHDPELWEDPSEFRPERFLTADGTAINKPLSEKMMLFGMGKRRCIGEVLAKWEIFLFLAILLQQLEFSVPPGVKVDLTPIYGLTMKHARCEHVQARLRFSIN
Chain of Ubiquitin carboxyl-terminal hydrolase 1 (Homo sapiens) (O94782 whole entry, looked up): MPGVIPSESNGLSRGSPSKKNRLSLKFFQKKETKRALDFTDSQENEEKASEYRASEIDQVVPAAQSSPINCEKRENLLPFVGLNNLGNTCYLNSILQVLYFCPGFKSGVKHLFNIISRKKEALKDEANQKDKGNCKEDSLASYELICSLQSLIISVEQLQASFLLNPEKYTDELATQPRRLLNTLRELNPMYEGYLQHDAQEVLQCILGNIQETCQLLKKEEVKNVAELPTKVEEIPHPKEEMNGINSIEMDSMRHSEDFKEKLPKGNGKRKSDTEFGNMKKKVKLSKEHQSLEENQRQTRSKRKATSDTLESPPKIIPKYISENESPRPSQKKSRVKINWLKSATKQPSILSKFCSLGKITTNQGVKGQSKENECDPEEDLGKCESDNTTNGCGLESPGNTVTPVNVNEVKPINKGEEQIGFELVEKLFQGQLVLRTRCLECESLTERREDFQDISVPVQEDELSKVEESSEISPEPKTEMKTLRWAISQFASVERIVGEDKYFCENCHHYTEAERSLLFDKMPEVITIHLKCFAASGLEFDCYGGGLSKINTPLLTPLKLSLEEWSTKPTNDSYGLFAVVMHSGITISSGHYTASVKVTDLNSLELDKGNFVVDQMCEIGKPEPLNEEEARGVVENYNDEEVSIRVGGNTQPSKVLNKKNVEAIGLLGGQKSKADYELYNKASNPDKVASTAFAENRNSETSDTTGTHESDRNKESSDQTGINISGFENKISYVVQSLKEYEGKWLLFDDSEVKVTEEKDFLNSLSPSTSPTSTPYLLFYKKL
Chain of Guanine nucleotide-binding protein G(i) subunit alpha-1 (Homo sapiens) (P63096 whole entry, looked up): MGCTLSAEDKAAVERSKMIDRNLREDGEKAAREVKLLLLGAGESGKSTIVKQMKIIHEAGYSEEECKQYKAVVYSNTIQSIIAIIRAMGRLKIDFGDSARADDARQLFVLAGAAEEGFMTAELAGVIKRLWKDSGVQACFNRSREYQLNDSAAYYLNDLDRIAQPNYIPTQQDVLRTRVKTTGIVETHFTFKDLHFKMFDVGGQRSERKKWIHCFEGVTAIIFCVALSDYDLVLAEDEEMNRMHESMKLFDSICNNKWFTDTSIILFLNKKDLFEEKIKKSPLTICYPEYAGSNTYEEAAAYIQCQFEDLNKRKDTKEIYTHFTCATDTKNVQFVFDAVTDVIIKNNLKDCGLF

COC1=CC(=O)OC(/C=C/c2ccccc2)C1 (configuration not stated)
inactive: outcome [1] | activity change, negative = inhibition ([2]; at 17.2 µM (top of the series)) -0.501% | Potency [3] > 20.6 µM | Potency [4] | Potency [5]

CCOC(=O)c1ncn2c1[C@H]1CCCN1C(=O)c1cc(OC)ccc1-2
inactive: Potency [6] | activity change, negative = inhibition ([2]; at 38 µM (top of the series)) 7.15% | Potency [3] > 46 µM | Potency [7] > 46 µM | outcome [8] | Potency [9] | outcome [10] | Potency [11] | Potency [12] | Potency [13] | Potency [14] | outcome [15] | Potency [16] | Potency [17] | outcome [18] | outcome [19] | outcome [20] | outcome [21] | Potency [22] | Potency [23] | Potency [4] | Potency [5]
